# TDP1 cell noCPT – qHTS for Inhibitors of human tyrosyl-DNA phosphodiesterase 1 (TDP1): qHTS in cells in absence of CPT | DT40 Tdp1-/- hTDP1 cells, no CPT, ATP luminescence, 48 h | Potency, µM (series often up to 46.2 µM), inactives show at the highest dose activity change, negative = growth inhibition, hits mostly inhibitors | 420,000 compounds, 15% hits | AID 686978, 2013; also: potency is read from the fitted curve at half-maximal effect; % is scaled to controls: 0 for no effect and ±100 for the full control effect; nearly all actives have a fitted effect of over 55% in size
#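 Cells were dispensed at 400 per well, compounds added by pin tool, plates incubated ≥48 hr at 37 °C, then CellTiter-Glo added for 30 min at room temperature before luminescence reading. Line: DT40 Tdp1-/- complemented with hTDP1; camptothecin omitted.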
# IL-1B inflam inh – qHTS for Inhibitors of Inflammasome Signaling: IL-1-beta AlphaLISA Primary Screen. THP-1 LPS/ATP IL-1B secretion, AlphaLISA, 16 h; active compounds read low. activity change, % at 57.5 µM. 360,000 compounds, 4.7% hits; in the data active = activity change below about -50%; inconclusive = mostly about -30% to -49%; also: % is scaled to controls: 0 for no effect and ±100 for the full control effect
#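 Secreted IL-1B measured by AlphaLISA bead assay after 16 h compound exposure of THP-1 cells; compounds (final up to 57.5 uM) added 1 h before LPS (250 ng/mL) and ATP (1.25 mM) stimulation; lower signal means less secretion.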
# D3 antag – qHTS of D3 Dopamine Receptor Antagonist: qHTS. D3R cells, DiscoveRx beta-arrestin luminescence, antagonist mode; active compounds read low. 360,000 compounds, 2.5% hits. max response, negative = inhibition, %; in the data active = max response below about -50%; inconclusive = no clear call, values can overlap the other calls; also: % is scaled to controls: 0 for no effect and ±100 for the full control effect
# Target sequence (P35462 whole entry, looked up): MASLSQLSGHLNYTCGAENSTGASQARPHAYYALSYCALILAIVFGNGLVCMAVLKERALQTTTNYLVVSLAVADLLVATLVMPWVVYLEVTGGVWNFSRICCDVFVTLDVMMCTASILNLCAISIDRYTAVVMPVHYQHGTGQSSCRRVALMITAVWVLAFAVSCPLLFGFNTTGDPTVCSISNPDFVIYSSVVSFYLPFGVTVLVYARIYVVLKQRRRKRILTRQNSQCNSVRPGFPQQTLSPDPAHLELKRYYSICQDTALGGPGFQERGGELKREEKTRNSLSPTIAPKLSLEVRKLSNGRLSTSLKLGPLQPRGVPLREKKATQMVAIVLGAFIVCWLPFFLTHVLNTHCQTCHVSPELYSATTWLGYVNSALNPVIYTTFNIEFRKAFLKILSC
#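 Cells plated overnight at 1500 cells/well, then exposed to library compounds with dopamine controls for 90 minutes at 37 degrees C. DiscoveRx reagent added for 30–60 minutes at room temperature; luminescence read, quantitative HTS format.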
# ClpP mod – qHTS Assay for Activators of ClpP | Potency, µM (top dose mostly 57.5 µM), for inactives: at the highest dose activity change, negative = active | purified B. subtilis ClpP, FRET peptide cleavage, 20 min | ATP-dependent Clp protease proteolytic subunit (Bacillus subtilis (strain 168)), P80244 | 340,000 compounds, 1.9% hits; active = well fitted falling curve with a large enough effect; inconclusive = small, poorly fitted or top-dose-only effect; inactive = no such curve, though single readings can be large or run the other way; also: potency is read from the fitted curve at half-maximal effect; the source files actives as falling curves though it sought activators and does not explain the sign; nearly all actives have a fitted effect of over 65% in size
#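 Purified B. subtilis ClpP, 10 microg/mL final in Tris/HCl pH8 with KCl, BSA, glycerol and Tween-20, cleaved an Abz/nitrotyrosine-quenched decapeptide. Fluorescence (ex 320, em 430) was read at 0 and 20 min at room temperature. Delta was normalized to 5.8 microM ADEP and DMSO/no-enzyme controls.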
# DT40 TDP1 CPT – qHTS for Inhibitors of human tyrosyl-DNA phosphodiesterase 1 (TDP1): qHTS in cells in presence of CPT; chicken DT40 Tdp1-/-;hTDP1 cells + 20 nM CPT, ATP luminescence, 48 h; AID 686979, 2013; Potency, µM (titrated, usually from 46.2 µM), for inactives: at the top dose activity change, negative = growth inhibition, hits mostly inhibitors; 420,000 compounds, 12% hits; also: potency is read from the fitted curve at half-maximal effect; % is scaled to controls: 0 for no effect and ±100 for the full control effect; nearly all actives have a fitted effect of over 55% in size
#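 Chicken DT40 Tdp1-/- cells complemented with human TDP1, 400 cells/well, exposed to compounds plus 20 nM camptothecin for at least 48 h at 37 C; viability read as ATP content by CellTiter-Glo luminescence.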
# DRD3 agonist – qHTS of D3 Dopamine Receptor Agonist: qHTS; max activation, %; AID 652048, 2013; D(3) dopamine receptor (Homo sapiens), P35462; D3R DiscoveRx beta-arrestin cells, luminescence, 90 min; 410,000 compounds, 0.58% hits; in the data active = max activation above about 30%; also: 0% is about no effect
#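 Cells at 1500/well, incubated overnight, then treated with pinned compounds (dopamine as control) for 90 min at 37 degrees C. DiscoveRx reagent added for 30 - 60 minutes at room temperature; luminescence read.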
# Starred values were filed as active, the others as inactive; ? = inconclusive; · = no result shown. This is a sample that favours compounds with a hit; in the whole collection about 21% have one here. Unless noted, calls follow the shape of the dose curve; as a rule, active = well fitted inhibition curve with a large enough effect; inconclusive = small, poorly fitted or top-dose-only effect; inactive = flat fitted curve, though single readings scatter.
SMILES,TDP1 cell noCPT,IL-1B inflam inh,D3 antag,ClpP mod,DT40 TDP1 CPT,DRD3 agonist
O=C(CSc1nc2ccccc2n1Cc1ccccc1F)NCc1ccccc1,16µM*,·,·,0%,?,-6
CN(c1ccccc1)S(=O)(=O)c1cc(C(=O)Nc2ccccc2N2CCOCC2)ccc1Cl,9.2µM*,?,0,-9%,16µM*,6
COc1cc2oc(-c3ccccc3)cc(=O)c2cc1O,0%,·,·,·,3%,·
COc1ccc(NC(=O)c2cc(-c3ccc(C)o3)nc3ccccc23)c(OC)c1,12µM*,-19,91,-9%,?,7
Cn1cccc1Cc1nnc(SCC(=O)N2CCCC2)n1CCc1ccccc1,-25%,?,0,1%,?,-2
COc1ccc(OC)c(NC(=O)c2cc(S(=O)(=O)N(C)C)ccc2N2CCCC2)c1,-28%,2,9,-6%,-29%,2
O=C(COc1ccc(Cl)cc1Br)Nc1nnc(C2CC2)s1,0%,-19,15,-1%,5%,0
CCc1ccccc1N(C)C(=O)c1cnc(N2CCOCC2)c2ccccc12,-72%,·,·,-21%,?,5
CSc1ccc(NC(=O)NCCN2CCc3ccccc3C2)cc1,?,-15,-61*,0%,?,-30
O=c1cc(-c2ccccc2)ss1,-28%,-15,-4,·,1%,-4
Cc1ccc(C(C(=O)NC2CCCCC2)N(Cc2ccco2)C(=O)Cc2c[nH]c3ccccc23)o1 (configuration not stated),?,-77*,22,1%,?,3
CC1(C)CCc2cc(O)ccc2O1,-4%,·,·,1%,0%,·
CS(=O)(=O)c1ccc(C(=O)Nc2cccc(-c3nc4ccccc4[nH]3)c2)cc1,26µM*,-19,-9,1%,?,-1
O=C(NCCCCNC(=O)c1ccccc1F)c1ccccc1F,?,7,-1,·,0%,1
Cc1cc(C(=O)N2CC=C(c3ccccc3)CC2)c2ccccc2n1,0.92µM*,-3,7,1%,0.58µM*,-5
O=c1c2c(nc(NCCO)n1CC1CCCCC1)-c1ccccc1CC21CCCC1,?,?,-2,28µM*,?,4
Cc1cc(C)cc(OCCSc2nc3ccc(NC(=O)COc4ccccc4)cc3s2)c1,?,·,·,-15%,?,3
Cc1ccc(NC(=O)C2CCCN(S(=O)(=O)c3ccc4[nH]c(=O)ccc4c3)C2)c(C)c1 (configuration not stated),?,0,-1,9%,?,0
